# Source: PubChem BioAssay
# Calls of active or inactive are those of the source.
# Legend:
# [1] = tested on: PRMT1 (protein arginine N-methyltransferase 1); test: PRMT1 binders on small-molecule microarrays, primary screen, biochemical, small-molecule microarray, 635 nm fluorescence (AID 1088); conditions: small-molecule microarray binding, higher = more signal;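 further: binding of Prmt1 protein to compounds spotted on small-molecule microarray slides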
# [2] = yeast growth modulation, basal conditions, primary screen, YJM789 clinical isolate, OD600, 24 h (AID 1089);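 further: growth of clinical yeast isolate S. cerevisiae YJM 789 seeded 1000 cells per well; test concentration not given here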; conditions: S. cerevisiae YJM789 growth, higher = more signal, called active from +8 up or from −8 down
# [3] = fission yeast growth modulation, primary screen, strain 972, OD600, 24 h, no modulator (AID 1090);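 further: basal condition with compound alone and no growth modifier present; test concentration not given here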; conditions: S. pombe 972 growth, higher = more signal, called active from +8 up or from −8 down
# [4] = S. cerevisiae growth modulation with rapamycin, primary screen, strain BY4716, OD600, 96 h (AID 1091); conditions: higher = more signal, called active from +8 up or from −8 down; further: test concentration not given here
# [5] = target: Torsin-1A-interacting protein 2 (Homo sapiens) (UniProt Q8NFQ8); test: LULL1 binders on small-molecule microarray, primary screen, cell lysate, human LULL1 lysate, 635/667 nm fluorescence (AID 1092); conditions: hLULL1 lysate binding, 635 nm fluorescence, higher = more signal;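 further: probe is lysate of COS7 cells overexpressing human LULL1; score merges per-feature 667 nm fluorescence with signal-to-noise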
# Sequence of Torsin-1A-interacting protein 2 (Homo sapiens) (Q8NFQ8 whole entry, looked up): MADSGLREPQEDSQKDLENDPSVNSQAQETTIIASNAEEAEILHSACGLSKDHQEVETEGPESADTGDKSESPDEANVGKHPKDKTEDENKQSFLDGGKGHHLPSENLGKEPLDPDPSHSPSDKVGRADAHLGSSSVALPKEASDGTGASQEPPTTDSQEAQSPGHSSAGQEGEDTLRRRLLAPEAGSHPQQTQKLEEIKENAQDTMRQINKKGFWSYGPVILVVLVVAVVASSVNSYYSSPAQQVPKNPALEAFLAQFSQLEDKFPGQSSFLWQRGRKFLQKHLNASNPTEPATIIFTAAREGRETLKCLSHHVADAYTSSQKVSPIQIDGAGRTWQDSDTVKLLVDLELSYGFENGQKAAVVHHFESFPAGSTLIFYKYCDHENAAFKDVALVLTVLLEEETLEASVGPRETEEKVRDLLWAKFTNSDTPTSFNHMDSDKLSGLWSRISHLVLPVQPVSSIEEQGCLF
# [6] = E. coli growth modulation, two-sided OD650, primary screen, E. coli filamentation project, strain DRC41, 24 h (AID 1093); conditions: OD650, 24 h, higher = more signal, called active from +8 up or from −8 down;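 further: MC1000 strain lacking acrAB efflux and sulA so SOS filamentation is blocked; test concentration not given here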
# [7] = small-molecule microarray binders of probe aLefty2, primary screen, biochemical, biotinylated probe, 635/667 nm fluorescence (AID 1094); conditions: higher = more signal;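 further: score merges spot fluorescence near 667 nm with spot signal-to-noise ratio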
# [8] = tested on: Noggin (protein binding on small-molecule microarray); test: Noggin binders on small-molecule microarray, primary screen, biochemical, 635/667 nm fluorescence (AID 1095); conditions: 635 nm fluorescence, higher = more signal;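 further: score merges 667 nm feature fluorescence with signal to noise over triplicate slides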
# [9] = target: Neurogenic locus notch homolog protein 3 (Homo sapiens) (UniProt Q9UM47); test: NOTCH3 binders on small-molecule microarray, primary screen, biochemical, 635/667 nm fluorescence (AID 1096); conditions: NOTCH3 binding, 635 nm fluorescence, higher = more signal
# Sequence of Neurogenic locus notch homolog protein 3 (Homo sapiens) (Q9UM47 whole entry, looked up): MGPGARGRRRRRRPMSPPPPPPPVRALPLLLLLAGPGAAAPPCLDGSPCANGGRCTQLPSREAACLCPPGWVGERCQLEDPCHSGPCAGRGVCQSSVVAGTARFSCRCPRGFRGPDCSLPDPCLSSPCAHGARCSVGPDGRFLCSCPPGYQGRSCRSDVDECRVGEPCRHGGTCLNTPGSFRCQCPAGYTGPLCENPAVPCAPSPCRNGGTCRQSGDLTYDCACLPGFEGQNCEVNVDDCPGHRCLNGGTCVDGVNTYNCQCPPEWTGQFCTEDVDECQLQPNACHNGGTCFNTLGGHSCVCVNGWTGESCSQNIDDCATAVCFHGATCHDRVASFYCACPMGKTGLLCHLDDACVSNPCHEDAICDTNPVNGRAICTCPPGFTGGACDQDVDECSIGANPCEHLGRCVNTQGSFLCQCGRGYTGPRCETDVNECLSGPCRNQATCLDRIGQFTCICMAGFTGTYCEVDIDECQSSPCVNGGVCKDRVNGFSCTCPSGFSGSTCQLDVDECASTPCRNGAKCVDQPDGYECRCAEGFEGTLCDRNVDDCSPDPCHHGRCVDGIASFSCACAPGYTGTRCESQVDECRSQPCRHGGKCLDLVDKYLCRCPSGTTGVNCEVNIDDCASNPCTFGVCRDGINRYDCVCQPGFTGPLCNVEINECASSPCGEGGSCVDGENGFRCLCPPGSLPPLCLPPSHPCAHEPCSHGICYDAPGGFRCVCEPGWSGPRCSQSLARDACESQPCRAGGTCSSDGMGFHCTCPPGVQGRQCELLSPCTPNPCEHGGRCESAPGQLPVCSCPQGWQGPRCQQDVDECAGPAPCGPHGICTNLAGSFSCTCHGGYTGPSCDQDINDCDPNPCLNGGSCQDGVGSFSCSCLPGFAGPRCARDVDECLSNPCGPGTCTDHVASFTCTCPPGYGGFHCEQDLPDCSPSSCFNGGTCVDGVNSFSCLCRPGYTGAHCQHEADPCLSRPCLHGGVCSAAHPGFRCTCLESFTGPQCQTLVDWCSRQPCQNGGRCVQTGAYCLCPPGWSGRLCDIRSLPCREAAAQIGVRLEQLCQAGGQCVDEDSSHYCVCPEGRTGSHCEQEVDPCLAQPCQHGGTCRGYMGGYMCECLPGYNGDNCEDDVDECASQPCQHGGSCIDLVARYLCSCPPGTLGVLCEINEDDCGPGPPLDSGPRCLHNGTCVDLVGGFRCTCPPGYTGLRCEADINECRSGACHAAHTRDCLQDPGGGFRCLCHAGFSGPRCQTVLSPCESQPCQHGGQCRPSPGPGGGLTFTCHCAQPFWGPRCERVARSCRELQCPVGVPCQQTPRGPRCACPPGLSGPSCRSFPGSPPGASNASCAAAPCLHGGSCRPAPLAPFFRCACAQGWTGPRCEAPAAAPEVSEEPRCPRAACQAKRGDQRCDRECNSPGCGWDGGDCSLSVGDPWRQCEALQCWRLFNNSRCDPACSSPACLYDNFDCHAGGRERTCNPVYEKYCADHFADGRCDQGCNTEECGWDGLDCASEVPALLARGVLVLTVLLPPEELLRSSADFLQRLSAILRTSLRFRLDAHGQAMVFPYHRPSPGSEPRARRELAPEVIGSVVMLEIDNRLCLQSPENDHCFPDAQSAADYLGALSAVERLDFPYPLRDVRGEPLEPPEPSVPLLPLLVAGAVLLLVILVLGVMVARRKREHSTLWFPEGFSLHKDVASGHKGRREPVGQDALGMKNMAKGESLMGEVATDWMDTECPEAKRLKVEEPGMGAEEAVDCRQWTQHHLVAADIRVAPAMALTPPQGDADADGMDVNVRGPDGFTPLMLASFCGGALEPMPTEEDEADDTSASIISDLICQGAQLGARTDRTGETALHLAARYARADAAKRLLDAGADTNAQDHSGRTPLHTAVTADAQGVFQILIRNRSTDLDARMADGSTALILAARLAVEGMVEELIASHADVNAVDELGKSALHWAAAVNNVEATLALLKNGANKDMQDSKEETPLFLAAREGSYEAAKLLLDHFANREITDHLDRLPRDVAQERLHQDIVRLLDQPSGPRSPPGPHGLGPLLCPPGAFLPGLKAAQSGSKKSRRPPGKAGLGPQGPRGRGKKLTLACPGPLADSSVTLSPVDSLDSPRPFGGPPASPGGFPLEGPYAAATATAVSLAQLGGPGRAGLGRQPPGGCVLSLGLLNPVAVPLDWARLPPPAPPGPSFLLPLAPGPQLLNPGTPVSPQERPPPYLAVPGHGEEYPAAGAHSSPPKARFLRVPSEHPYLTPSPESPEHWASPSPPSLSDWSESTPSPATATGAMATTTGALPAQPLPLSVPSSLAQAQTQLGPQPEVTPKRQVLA
# [10] = small-molecule microarray binders of probe aEGFR, primary screen, biochemical, biotinylated probe, 635/667 nm fluorescence (AID 1097); conditions: higher = more signal;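 further: probe is a biotinylated anti-EGFR antibody binding compounds printed on slides; score combines fluorescence near 667 nm and signal to noise of each spot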
Structure (SMILES),composite z-score [1],z-score [2],z-score [3],z-score [4],composite z-score [5],z-score [6],composite z-score [7],composite z-score [8],composite z-score [9],composite z-score [10]
[N-]=[N+]=NCc1ccccc1C[C@@]1(C(=O)NCCN2CCOCC2)N=C(c2ccc(OCCCO)cc2)O[C@@H]1c1ccccc1N=[N+]=[N-],1.37,-1.22 (inactive),-0.269 (inactive),1.29 (inactive),3.12,-0.704 (inactive),0.09,0.622,0.842,-0.0738
C=C[C@@H](C)[C@H](OC(=O)Nc1ccc(SC)cc1)c1ccc(OCCO)cc1,-0.0446,0.103 (inactive),-1.02 (inactive),-0.32 (inactive),0.721,1.18 (inactive),-0.136,0.362,0.405,-0.105
CC(C)c1ccc(NN2C(C(O)c3ccco3)C=CC3C(=O)N(c4ccccc4)C(=O)C32)cc1 (stereo not given),1.57,0.61 (inactive),0.431 (inactive),-0.419 (inactive),3.27,-0.577 (inactive),0.0997,0.18,1.02,0.0308
COCCOC(=O)N1C(=O)[C@@]2(c3cc(C#Cc4ccc(OC)cc4)ccc31)[C@H](C(=O)NC[C@H](O)c1ccccc1)[C@H]1C(=O)O[C@H](c3ccccc3)[C@H](c3ccccc3)N1[C@@H]2c1ccc(O)cc1,1.54,0.254 (inactive),1.06 (inactive),1.08 (inactive),2.49,0.394 (inactive),-0.0159,0.793,1.05,0.268
COCCOC(=O)N1C(=O)[C@@]2(c3cc(C#Cc4ccc(OC)cc4)ccc31)[C@H](C(=O)N1CCN(c3ncccn3)CC1)[C@H]1C(=O)O[C@H](c3ccccc3)[C@H](c3ccccc3)N1[C@@H]2c1ccccc1OCCO,1.45,3.33 (inactive),2.27 (inactive),7.9 (inactive),2.17,-0.332 (inactive),-0.0917,0.735,0.605,-0.0382
COC(=O)[C@@]1(Cc2ccc(F)cc2)[C@H]2c3cc(C(=O)N4CCCC4)n(CCF)c3C[C@H]2CN1C(=O)c1ccccc1,-0.195,-0.496 (inactive),-0.202 (inactive),-0.0254 (inactive),3.13,0.164 (inactive),1.49,-0.258,1.13,0.879
COCCOC(=O)N1C(=O)[C@@]2(c3cc(C#Cc4ccc(OC)cc4)ccc31)[C@H](C(=O)N1CCCCCCC1)[C@H]1C(=O)O[C@H](c3ccccc3)[C@H](c3ccccc3)N1[C@@H]2c1ccc(O)cc1,1.47,-0.194 (inactive),0.318 (inactive),2.3 (inactive),1.79,0.551 (inactive),0.834,0.674,0.709,0.0577
COc1ccc([Si](C)(C)[C@@H]2[C@@H](CC(=O)N3CCC[C@H]3CO)O[C@]3(C(=O)N(Cc4ccc(N5C(=O)c6cccc7cccc5c67)cc4)c4ccccc43)[C@H]2C)cc1,1.54,0.035 (inactive),0.378 (inactive),0.922 (inactive),3.07,1.84 (inactive),-0.238,1.41,1.08,-0.129
CO[C@H]1O[C@H](CO)[C@@H](OC(=O)Nc2ccc(C(F)(F)F)cc2)[C@H](OC(=O)Nc2ccc3c(c2)OCO3)[C@H]1OC(=O)Nc1ccc2c(c1)OCO2,1.54,0.724 (inactive),0.908 (inactive),14.9 (active),3.03,-0.298 (inactive),0.0631,0.293,1.11,0.104
COC(=O)[C@@]1(Cc2ccc(OC)cc2)[C@H]2c3cc(C(=O)N(C)C)n(CCc4c[nH]c5ccc(O)cc45)c3C[C@H]2CN1C(=O)c1ccccc1,0.56,1.94 (inactive),0.466 (inactive),3.51 (inactive),3.36,-0.765 (inactive),0.41,-0.0794,1.02,0.102
C[C@H]1C2=C3C(CC[C@H]4C(OCc5ccc(F)cc5C(F)(F)F)OC[C@](C)([C@@H]34)N(C(=O)OC(C)(C)C)C2)C(CO)C1CO (stereo not given in full),0.889,0.24 (inactive),-3.71 (inactive),0.0345 (inactive),3.04,-1.5 (inactive),0.606,-0.904,1.05,0.0149
COC(=O)C1(Cc2ccccc2)C=C2C(=C(c3ccccc3)C(=O)C2C)CN1 (stereo not given),-1.24,-0.175 (inactive),-0.183 (inactive),0.269 (inactive),1.29,-0.749 (inactive),1.32,-1.58,0.885,1.29
[N-]=[N+]=NCc1ccccc1C[C@]1(C(=O)NCC(O)CO)N=C(c2ccc(OCCCO)cc2)O[C@H]1c1ccccc1CN=[N+]=[N-] (stereo not given in full),1.56,-0.331 (inactive),0.735 (inactive),1.48 (inactive),3.6,-0.172 (inactive),0.054,-0.0965,0.624,0.306
O=C1C2C=CC(C(O)c3cc(C(F)(F)F)cc(C(F)(F)F)c3)N(Nc3ccc([N+](=O)[O-])cc3)C2C(=O)N1c1ccccc1 (stereo not given),1.54,0.527 (inactive),1.15 (inactive),33.4 (active),3.47,-1.57 (inactive),-0.0229,0.411,1.02,0.0149
